Pol beta inh = DNA polymerase beta (human) inhibition. P06746. Pol beta primer extension/strand displacement, fluorescence kinetic. Potency, µM (series often up to 114 µM), without a hit: at the top dose activity change, negative = inhibition, hits mostly inhibitors. actives 1.3% (n = 340,000). AID 485314; further: on the % scale 0 is the no-effect control and ±100 the full control effect
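Kinetic readout of DNA synthesis with strand displacement by Pol beta. Compound and 10 nM enzyme sit 15 min at room temperature; 50 nM substrate starts the reaction, read immediately and at 10 min.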
Pol iota inh = DNA polymerase iota (human) inhibition. Pol iota fluorescent replication assay, 10 min. Potency, µM (doses to about 115 µM), without a hit: at the top dose activity, negative = inhibition, hits mostly inhibitors. actives 1% (n = 390,000)
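Fluorescent replication assay read twice, at 0 min and 10 min after adding 50 nM (final) substrate. Enzyme (10 nM) and compounds were first incubated 15 min at room temperature; enzyme-free buffer wells were negative controls.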
FEN1 inh = blocks human flap endonuclease 1 | Potency, µM (titrated, usually from 114 µM), for inactives: at the top dose activity change, negative = inhibition, actives largely listed as inhibitors | P39748 | Recombinant FEN1 flap cleavage, fluorescence, 15 min | AID 588795 | actives 0.35% (n = 390,000); further: on the % scale 0 is the no-effect control and ±100 the full control effect; nearly all actives have a fitted effect of over 65% in size
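Enzyme 10 nM, 15 min RT preincubation with compound; start with substrate 50 nM final; reads at 0 and 15 min; qHTS titration, four-parameter Hill fit.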
Pol eta inh-1 = blocks human DNA polymerase eta activity; Q9Y253; recombinant Pol eta, fluorescent DNA replication assay; Potency, µM (titrated, usually from 114 µM), without a hit: top-dose activity change, negative = inhibition, hits mostly inhibitors; actives 1.2% (n = 390,000); AID 588591; further: on the % scale 0 is the no-effect control and ±100 the full control effect
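Pol eta at 10 nM preincubated with compounds 15 min at room temperature; reaction started with fluorescent substrate (50 nM final) and read kinetically at 0 and 10 min.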
WRN inhibitor = WRN helicase (human) inhibition. Potency, µM (titrated, usually from 114 µM), without a hit: at the highest dose activity change, negative = inhibition, most hits filed as inhibitors. WRN helicase unwinding, fluorescent forked duplex, kinetic. actives 0.46% (n = 360,000). AID 651768; further: on the % scale 0 is the no-effect control and ±100 the full control effect; nearly all actives have a fitted effect of over 55% in size
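WRN at 20 nM final preincubated with compound 15 min at room temperature; reaction started with 100 nM fluorophore/quencher forked duplex oligonucleotide and 2 mM ATP final. Unwinding followed kinetically by red fluorescence (ex 525, em 598 nm).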
Pol kappa inh-1 = blocks human DNA polymerase kappa activity; Q9UBT6; purified Pol kappa, fluorescent DNA synthesis assay, 10 min; Potency, µM (highest dose often 107 µM), for inactives: at the top dose activity, negative = inhibition, actives largely listed as inhibitors; actives 0.53% (n = 400,000); further: on the % scale 0 is the no-effect control and ±100 the full control effect
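Inhibition of 10 nM Pol kappa is measured by a fluorescent read-out at 0 and 10 min following addition of 50 nM substrate (final), with a 15-min room-temperature compound preincubation.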
TbPGK inh = validation of Trypanosoma brucei phosphoglycerate kinase inhibitors. shares compounds with Pol kappa inh-1. TbPGK coupled GAPDH assay, Kinase-Glo luminescence. Potency, µM (doses to about 57.5 µM), inactives show at the top dose activity change, negative = inhibition, usual class: inhibitors. actives 79% (n = 500). AID 686980; further: on the % scale 0 is the no-effect control and ±100 the full control effect; nearly all actives have a fitted effect of over 65% in size
POLI cherry-pick = Confirm cherry-picked inhibitors of human polymerase iota | shares compounds with Pol kappa inh-1 | Pol iota primer extension, TAMRA/BHQ fluorescence | Potency, µM, most hits filed as inhibitors | actives 77% (n = 1,500) | AID 720496
Pol kappa inh-2 = confirmation of human DNA polymerase kappa inhibitors. shares compounds with Pol eta inh-1. purified Pol-kappa, fluorescent strand-displacement substrate. Potency, µM, most hits filed as inhibitors. actives 76% (n = 920)
Pol eta inh-2 = Pol eta (human) inhibition, cherry-pick confirmation; shares compounds with Pol eta inh-1; Pol eta primer extension, TAMRA/BHQ fluorescence, 10 min; Potency, µM, most hits filed as inhibitors; actives 64% (n = 2,600); AID 720502
* marks the source's active call; other numbers are inactive results; ? = inconclusive; / = no result given; [ ] = remark or other dose. Shown are actives, neighbours in structure and some others; about 2.4% of the full set was active somewhere. The call rests on the fitted dose curve; in most records, active means well fitted curve in the direction sought with a large enough effect; inconclusive means small, poorly fitted or top-dose-only effect, or another doubt; inactive means no such curve, though single readings can be large; an effect the other way counts as inactive or inconclusive. Potency means the concentration at half of the fitted maximal effect.

SMILES | Pol beta inh | Pol iota inh | FEN1 inh | Pol eta inh-1 | WRN inhibitor | Pol kappa inh-1 | POLI cherry-pick | Pol eta inh-2 | others
CC(CS(=O)(=O)c1ccc2c(c1)NC(=O)CS2)C(=O)NCc1ccccc1Cl (stereo unspecified) | 100µM* | 44.7µM* | -21.3% | 17.8µM* | 39.8µM* | ? | ? | 33.8* | TbPGK inh=1.83µM*
CSCC[C@H](NC(=O)[C@H](Cc1ccccc1)NC(=O)[C@H](Cc1cnc[nH]1)NC(=O)CNC(=O)[C@@H](NC(=O)[C@H](C)NC(=O)[C@H](Cc1c[nH]c2ccccc12)NC(=O)[C@H](CCC(N)=O)NC(=O)[C@@H]1CCCN1C(=O)[C@@H](NC(=O)[C@@H]1CCC(=O)N1)C(C)C)C(C)C)C(N)=O | / | / | / | / | / | 10.2%[60.1 µM] | / | /
Cc1cc(NC(=O)CN2C(=O)S/C(=C\c3ccccc3)C2=O)no1 | 28.8% | 17.4% | 3.8% | -3.3% | 4.6% | 8.0% | / | /
O=C(CCc1ccco1)CCc1ccco1 | / | 25.1µM* | -16.1% | ? | -13.2%[11.6 µM] | ? | ? | 75.7* | Pol kappa inh-2=33.6*
O=C(COC(=O)Cc1ccc(Cl)cc1)NCc1ccco1 | / | 22.4µM* | -14.1% | 8.91µM* | ? | 79.4µM* | 18.9* | 19* | Pol kappa inh-2=10.6*
COC(=O)c1ccccc1NC(=O)CSc1nc(O)c(-c2ccccc2)c(=O)[nH]1 | ? | 84.1% | 5.3% | ? | -2.1%[11.6 µM] | -18.6% | / | /
Cc1c(C(=O)O)sc2nc(CSc3ncc(C(F)(F)F)cc3Cl)[nH]c(=O)c12 | 39.8µM* | ? | -20.3% | 31.6µM* | -19.3% | -19.1% | ? | 67.5*
Cc1cn(C)c(CC(=O)Nc2cccc(Cl)c2C)c1C(=O)O | 0.1% | -1.8% | -1.4% | -6.6% | / | 3.7%[60.1 µM] | / | /
O=C(Nc1ccc(S(=O)(=O)Nc2nccs2)cc1)c1nn(-c2ccc(F)cc2)ccc1=O | ? | 35.5µM* | ? | 20µM* | 50.1µM* | 89.1µM* | 67* | 42.6*
O=C(CSc1nnc(SCc2ccc(Cl)cc2)s1)N/N=C/c1c[nH]c2ccccc12 | 8.91µM* | 10µM* | ? | 3.16µM* | ? | ? | 8.44* | 19*
NC(=O)N/N=C/c1ccc(N2CCOCC2)s1 | 5.2% | -6.3% | 0.1% | -13.4% | -4.2% | -7.4% | / | /
Cc1cccc(NC(=O)CNC(=O)c2cccc(-n3cccc3)c2)c1C | / | 7.94µM* | ? | 3.16µM* | ? | 31.6µM* | 9.47* | 9.53*
CC1CCN(c2ccc(-c3nc(C(C)C)no3)cc2[N+](=O)[O-])CC1 | ? | -11.6% | -15.0% | -17.5% | / | -20.2% | / | /
COc1cc(-c2ccc(Nc3ccccc3C(=O)O)c(OC)c2)ccc1Nc1ccccc1C(=O)O | ? | 7.94µM* | ? | 10µM* | 31.6µM* | 31.6µM* | 67* | 30.1* | Pol kappa inh-2=18.9*
Cc1cc[n+](-c2[nH]c(=O)sc2/C=N/N=C(\[O-])c2ccncc2)cc1 | ? | 39.8µM* | -26.5% | 79.4µM* | 0.3%[11.6 µM] | ? | 53.2* | 75.7*
O=C(O)C1Nc2c(Cl)cc(Cl)c(Cl)c2C2C=CCC12 (stereo unspecified) | / | 10µM* | 35.5µM* | 14.1µM* | 39.8µM* | 28.2µM* | 21.2* | 23.9*
COc1cc(NS(=O)(=O)c2ccc(NC(=S)NC(=O)/C=C/c3ccc(OC)c(OC)c3)cc2)ncn1 | 17.9% | ? | 44.7µM* | 31.6µM* | -0.3%[57.1 µM] | -22.2% | 37.7* | / | TbPGK inh=29.1µM*;Pol kappa inh-2=26.7*
O=c1c2ccccc2nc(-c2ccc(Cl)cc2)n1CCCOc1ccccc1F | -8.3% | 16.2% | 4.5% | -24.7% | / | -3.6% | / | /

Screening results deposited in PubChem by National Center for Advancing Translational Sciences (NCATS).
